PubChem BioAssay (EPA / NIEHS)
Inconclusive results are not listed. Calls of active or inactive are those of the source. How the source made its calls: active means hit-call score of the fitted dose curve at least 0.9, where 1 is the maximum; inconclusive means response in the unintended direction; inactive means score below 0.9.

These molecules were tested against Estrogen receptor beta (Homo sapiens) (UniProt Q92731) (assay: OT_ER_ERbERb_0480: Odyssey Thera (OT) 8-hour HEK293T Protein-Complementation Assay for Estrogen Receptor-beta/-beta Homodimer (AID 2283357);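 further: active means signal gain over DMSO baseline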).
How it was run: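 Homodimerization of ER-beta LBD measured by protein-fragment complementation in HEK293T; 8 h dosing; fixed, Draq5 counterstain; fluorescence intensity gain over DMSO baseline, positive fitting direction; laser scanning cytometry.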

Sequence of Estrogen receptor beta (Homo sapiens) (Q92731 whole entry, looked up, the tested form may be a part): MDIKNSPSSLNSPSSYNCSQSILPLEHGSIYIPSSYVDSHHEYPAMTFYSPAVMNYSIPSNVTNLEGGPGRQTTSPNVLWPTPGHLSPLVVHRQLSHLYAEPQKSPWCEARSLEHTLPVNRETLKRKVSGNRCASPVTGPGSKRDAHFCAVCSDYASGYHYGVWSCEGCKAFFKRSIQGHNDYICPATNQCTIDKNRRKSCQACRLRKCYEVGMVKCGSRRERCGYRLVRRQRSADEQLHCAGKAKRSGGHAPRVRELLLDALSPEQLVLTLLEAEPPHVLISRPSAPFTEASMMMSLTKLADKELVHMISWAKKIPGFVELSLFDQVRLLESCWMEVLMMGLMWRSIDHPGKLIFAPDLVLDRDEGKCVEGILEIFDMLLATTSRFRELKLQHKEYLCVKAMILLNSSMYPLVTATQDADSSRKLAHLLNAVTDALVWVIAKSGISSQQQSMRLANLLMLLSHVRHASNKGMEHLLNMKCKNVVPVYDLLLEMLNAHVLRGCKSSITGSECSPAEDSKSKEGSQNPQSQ

Compound	outcome	AC50
C=C[C@@]1(C)CC(=O)[C@]2(O)[C@@]3(C)[C@@H](O)CCC(C)(C)[C@@H]3[C@H](O)[C@H](OC(C)=O)[C@@]2(C)O1	inactive	–
Nc1ccc(C(=O)O)cc1	inactive	–
CC(C)c1ccc(O)c(C(C)C)c1	inactive	–
O=C(Nc1ccccc1)c1cc(Cl)ccc1O	inactive	–
CCCC=C(C=O)CC	inactive	–
Oc1ccccc1Cc1ccccc1O	–	31.6 µM (active)
CCCCCCCCCCCCCCCCCCOS(=O)(=O)O	inactive	–
C=C1C[C@H]2[C@@H]3C=C(C)C4=CC(=O)CC[C@]4(C)[C@H]3CC[C@]2(C)[C@@]1(OC(C)=O)C(C)=O	inactive	–
NC(=O)Nc1ccccc1	inactive	–
O=C(O)C1CCC(C(=O)O)CC1 (stereo unspecified)	inactive	–
CN(C)c1ccc2nc3ccc(=[N+](C)C)cc-3sc2c1	–	70.8 µM (active)
CCCCCCCOC(=O)c1ccc(O)cc1	–	2.68 µM (active)
CC1=CCC2CC1C2(C)C (stereo unspecified)	inactive	–
C[Si](C)(C)N[Si](C)(C)C	inactive	–
C1CNCCN1	inactive	–
CCCC(CC)c1ccccc1 (stereo unspecified)	inactive	–
CCN1CN(CC)CN(CC)C1	inactive	–
CCCCCCCCCCCC(=O)N(C)CC(=O)O	inactive	–

Each molecule was assayed against Retinoic acid receptor alpha (Homo sapiens) (UniProt P10276) (assay: NVS_NR_hRAR_Antagonist: NovaScreen (NVS) Nuclear Receptor Binding Assay for human Retinoic Acid Alpha Receptor Antagonism (RAR) (AID 2283358)).
How it was run: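 Read-out: time-resolved FRET binding signal, 2 h post-dose, cell-free extracted protein. Antagonism scored as signal loss versus DMSO negative control. Primary single-concentration screen at 25 uM in duplicate; concentration series for actives.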

Sequence of Retinoic acid receptor alpha (Homo sapiens) (P10276 whole entry, looked up): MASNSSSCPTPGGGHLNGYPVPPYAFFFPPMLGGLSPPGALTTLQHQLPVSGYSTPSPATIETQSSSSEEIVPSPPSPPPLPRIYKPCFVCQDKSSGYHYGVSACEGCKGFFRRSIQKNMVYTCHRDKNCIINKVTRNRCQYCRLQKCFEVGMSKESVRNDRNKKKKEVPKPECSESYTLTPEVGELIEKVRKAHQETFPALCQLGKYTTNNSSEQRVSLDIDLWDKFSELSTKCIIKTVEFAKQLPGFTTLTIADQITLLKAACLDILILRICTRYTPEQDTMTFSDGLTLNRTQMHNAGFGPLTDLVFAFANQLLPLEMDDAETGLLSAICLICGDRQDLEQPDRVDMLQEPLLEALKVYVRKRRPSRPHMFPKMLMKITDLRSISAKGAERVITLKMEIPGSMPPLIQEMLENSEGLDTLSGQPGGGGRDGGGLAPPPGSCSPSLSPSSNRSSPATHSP

Compound	outcome	AC50
Nc1ccc(C(=O)O)cc1	inactive	–
CCCCCCCCCC[N+](C)(CCCCCCCCCC)CCC[Si](OC)(OC)OC	inactive	–
CCCCCCCCCCCCCCCCCCOS(=O)(=O)O	inactive	–
NC(=O)Nc1ccccc1	inactive	–
CCCCC/C=C\C/C=C\CCCCCCCC(=O)O	inactive	–
O=c1c(O)c(-c2ccc(O)cc2O)oc2cc(O)cc(O)c12	–	6.95 µM (active)

What follows are molecules tested against human Peroxisome Proliferator-activated Receptor alpha (PPARa), PPARA (gene 5465) (UniProt Q07869) (assay: NVS_NR_hPPARa: NovaScreen (NVS) Nuclear Receptor Binding Assay for human Peroxisome Proliferator-activated Receptor alpha (PPARa) (AID 2283359);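 further: activity means loss of TR-FRET signal versus DMSO baseline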).
How it was run: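 TR-FRET signal measured at 1 h post-dosing; loss-of-signal versus DMSO negative control taken as activity. Extracted gene-protein, cell-free format. Initial single-point duplicates at 25 uM, then concentration-response retests.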

Sequence of human Peroxisome Proliferator-activated Receptor alpha (PPARa), PPARA (gene 5465) (Q07869 whole entry, looked up): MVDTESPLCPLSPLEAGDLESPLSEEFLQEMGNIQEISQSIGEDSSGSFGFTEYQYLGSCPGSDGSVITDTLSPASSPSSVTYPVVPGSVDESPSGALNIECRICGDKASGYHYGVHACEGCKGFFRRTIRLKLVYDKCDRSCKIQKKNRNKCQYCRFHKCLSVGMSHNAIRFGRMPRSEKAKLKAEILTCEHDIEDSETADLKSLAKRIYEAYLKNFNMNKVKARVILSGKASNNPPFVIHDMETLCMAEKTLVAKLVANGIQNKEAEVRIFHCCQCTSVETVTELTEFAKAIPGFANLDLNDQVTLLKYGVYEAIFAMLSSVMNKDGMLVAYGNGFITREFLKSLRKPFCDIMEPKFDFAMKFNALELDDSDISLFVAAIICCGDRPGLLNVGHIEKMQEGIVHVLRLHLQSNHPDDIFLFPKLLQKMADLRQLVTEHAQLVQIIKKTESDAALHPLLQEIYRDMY

Compound	outcome	AC50
CCCCCCO	inactive	–
CCCCCCCCCC[N+](C)(CCCCCCCCCC)CCC[Si](OC)(OC)OC	–	8.29 µM (active)
CCCCNS(=O)(=O)c1ccc(C)cc1	inactive	–
CCCCCC[C@@H](O)C/C=C\CCCCCCCC(=O)OCC(O)CO (stereo partly specified)	–	15.5 µM (active)
CCCCC/C=C\C/C=C\CCCCCCCC(=O)O	–	13.1 µM (active)
CCCCCCCOC(=O)c1ccc(O)cc1	inactive	–
CCCC(CC)c1ccccc1 (stereo unspecified)	inactive	–

What follows are molecules tested against PGR (gene 5241) (UniProt P06401) (assay: NVS_NR_hPR: NovaScreen (NVS) Nuclear Receptor Binding Assay for human Progestron Receptor (PR) (AID 2283360);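 further: active means loss of bound radioligand signal versus DMSO baseline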).
How it was run: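 Radioligand competition binding on receptor extracted from T47D cells, read by scintillation counting 18 h after dosing. Loss of signal versus DMSO; primary screen in duplicate at 25 uM, actives followed in concentration series.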

Sequence of PGR (gene 5241) (P06401 whole entry, looked up): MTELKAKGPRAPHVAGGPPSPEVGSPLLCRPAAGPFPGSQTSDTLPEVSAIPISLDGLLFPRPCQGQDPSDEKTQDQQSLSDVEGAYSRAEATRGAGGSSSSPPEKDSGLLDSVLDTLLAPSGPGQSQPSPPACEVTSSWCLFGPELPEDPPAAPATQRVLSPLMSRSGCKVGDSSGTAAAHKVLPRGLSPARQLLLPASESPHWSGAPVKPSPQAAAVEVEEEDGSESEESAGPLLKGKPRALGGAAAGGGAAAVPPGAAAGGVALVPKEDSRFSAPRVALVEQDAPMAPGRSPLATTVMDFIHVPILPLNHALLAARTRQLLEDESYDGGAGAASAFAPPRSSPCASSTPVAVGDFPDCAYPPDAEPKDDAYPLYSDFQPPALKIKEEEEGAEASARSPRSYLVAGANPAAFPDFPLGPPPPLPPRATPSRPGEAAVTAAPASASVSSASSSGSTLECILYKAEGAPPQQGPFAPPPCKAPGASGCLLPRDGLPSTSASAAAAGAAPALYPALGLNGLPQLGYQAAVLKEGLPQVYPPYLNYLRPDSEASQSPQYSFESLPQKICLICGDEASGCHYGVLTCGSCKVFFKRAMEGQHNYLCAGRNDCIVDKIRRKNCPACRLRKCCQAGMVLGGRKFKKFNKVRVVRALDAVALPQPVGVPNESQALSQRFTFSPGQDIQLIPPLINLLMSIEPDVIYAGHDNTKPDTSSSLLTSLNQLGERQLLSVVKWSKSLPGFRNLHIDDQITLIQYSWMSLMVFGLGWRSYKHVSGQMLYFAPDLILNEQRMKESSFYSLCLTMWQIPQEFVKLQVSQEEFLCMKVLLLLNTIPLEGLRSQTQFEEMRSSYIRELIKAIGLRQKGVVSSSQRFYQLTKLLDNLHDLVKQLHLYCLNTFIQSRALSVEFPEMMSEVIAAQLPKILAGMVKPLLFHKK

Compound	outcome
CCC(C)c1ccccc1 (stereo unspecified)	inactive
CC(C)CCCCCOC(=O)CS	inactive
Cc1ccc([N+](=O)[O-])cc1N	inactive
CC/C=C\C/C=C\C/C=C\CCCCCCCC(=O)OC	inactive
Cc1cc(=O)[nH]c(=O)[nH]1	inactive
